# Measurements as given in the supplement of paper PMC8728848.
# This excerpt belongs to a sample that is enriched for the strongest signals.
# B1: Pbx1CASH domain (Cryptococcus neoformans) (protein)
# chain: MDETKPLWGNPRADGISLACKDSIVERNVVYDATDGAIVLFGSAGSTVKNNHVYARTRVILGGINLVDYEPWDGDYTNVKVHHNHLYALGRYFKVGIVIGPASWSDDTESVVHSASVTDNEFSGGYWGYGIVVASAKNFEVLRNKVIWDGEQGVARFSGVPGS
# Legend:
# Experiment in all cases: glycan array binding signal (z-score within array); higher = stronger binding
# Details in all cases: glycan notation: IUPAC condensed, linker removed
# [1] = target: Fuc(a1-2)Gal(b1-3)GalNAc(b1-3)Gal
# Outline: (§1)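 Arrays were curated from the Consortium for Functional Glycomics database, 3228 in total, and kept only where the protein sequence was available. Binding is expressed as a within-array Z-score. This score was averaged across arrays of the same protein sequence at different concentrations or buffers and across linkers, and negative values can be read as non-binding.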
# [2] = target: Fuc(a1-2)Gal(b1-3)GalNAc(b1-3)Gal(a1-4)Gal(b1-4)Glc
# Outline: as §1
# [3] = target: Fuc(a1-2)Gal(b1-3)GlcNAc(b1-3)[Gal(b1-4)GlcNAc(b1-6)]Gal(b1-4)Glc
# Outline: as §1
# [4] = target: Fuc(a1-2)Gal(b1-4)[Fuc(a1-3)]GlcNAc(b1-3)GalNAc
# Outline: as §1
# [5] = target: Fuc(a1-2)[Gal(a1-3)]Gal(b1-4)GlcNAc(b1-2)Man(a1-3)[Fuc(a1-2)[Gal(a1-3)]Gal(b1-4)GlcNAc(b1-2)Man(a1-6)]Man(b1-4)GlcNAc(b1-4)[Fuc(a1-6)]GlcNAc
# Outline: as §1
# [6] = target: Fuc(a1-2)[GalNAc(a1-3)]Gal(b1-4)[Fuc(a1-3)]GlcNAc
# Outline: as §1
# [7] = target: Fuc(a1-3)[Gal(b1-4)]GlcNAc(b1-2)Man(a1-3)[Fuc(a1-3)[Gal(b1-4)]GlcNAc(b1-2)Man(a1-6)]Man(b1-4)GlcNAc(b1-4)[Fuc(a1-6)]GlcNAc
# Outline: as §1
# [8] = target: Fuc(a1-3)[Gal(b1-4)]GlcNAc(b1-3)Gal(b1-3)[Fuc(a1-4)]GlcNAc
# Outline: as §1
# [9] = target: Fuc(a1-3)[Gal(b1-4)]GlcNAc6S
# Outline: as §1
# Gal(a1-2)Gal = target: Gal(a1-2)Gal
# Outline: as §1
# Gal(a1-3)Gal(b1-3)GlcNAc = target: Gal(a1-3)Gal(b1-3)GlcNAc
# Outline: as §1
# [10] = target: Gal(a1-3)Gal(b1-3)GlcNAc(b1-3)GalNAc
# Outline: as §1
# [11] = target: Gal(a1-3)Gal(b1-4)GlcNAc(b1-6)GalNAc
# Outline: as §1
# Gal(b1-2)Gal = target: Gal(b1-2)Gal
# Outline: as §1
# [12] = target: Gal(b1-3)GalNAc(a1-3)[Fuc(a1-2)]Gal(b1-4)Glc
# Outline: as §1
# [13] = target: Gal(b1-3)GalNAc(b1-3)Gal(a1-4)Gal(b1-4)Glc
# Outline: as §1
# [14] = target: Gal(b1-3)GlcNAc(b1-6)[Gal(b1-3)]GalNAc
# Outline: as §1
# [15] = target: Gal(b1-3)[Neu5Ac(a2-6)]GalNAc
# Outline: as §1
# Gal(b1-4)GlcNAc(b1-2)Man = target: Gal(b1-4)GlcNAc(b1-2)Man
# Outline: as §1
# [16] = target: Gal(b1-4)GlcNAc(b1-3)Gal(b1-4)GlcNAc(b1-2)Man(a1-3)[Gal(b1-4)GlcNAc(b1-3)Gal(b1-4)GlcNAc(b1-2)Man(a1-6)]Man(b1-4)GlcNAc(b1-4)GlcNAc
# Outline: as §1
# [17] = target: Gal(b1-4)GlcNAc(b1-3)Gal(b1-4)GlcNAc(b1-3)Gal(b1-4)GlcNAc(b1-2)Man(a1-3)[Gal(b1-4)GlcNAc(b1-3)Gal(b1-4)GlcNAc(b1-3)Gal(b1-4)GlcNAc(b1-2)Man(a1-6)]Man(b1-4)GlcNAc(b1-4)GlcNAc
# Outline: as §1
# [18] = target: Gal(b1-4)GlcNAc(b1-3)Gal(b1-4)GlcNAc(b1-3)Gal(b1-4)GlcNAc(b1-3)Gal(b1-4)GlcNAc(b1-3)Gal(b1-4)GlcNAc(b1-2)Man(a1-3)[Gal(b1-4)GlcNAc(b1-3)Gal(b1-4)GlcNAc(b1-3)Gal(b1-4)GlcNAc(b1-3)Gal(b1-4)GlcNAc(b1-3)Gal(b1-4)GlcNAc(b1-2)Man(a1-6)]Man(b1-4)GlcNAc(b1-4)[Fuc(a1-6)]GlcNAc
# Outline: as §1
# [19] = target: Gal(b1-4)GlcNAc(b1-3)Gal(b1-4)GlcNAc(b1-3)[Gal(b1-4)GlcNAc(b1-3)Gal(b1-4)GlcNAc(b1-6)]GalNAc
# Outline: as §1
# [20] = target: Gal(b1-4)GlcNAc(b1-3)Gal(b1-4)GlcNAc(b1-6)[Gal(b1-3)]GalNAc
# Outline: as §1
# GalNAc(b1-4)GlcNAc = target: GalNAc(b1-4)GlcNAc
# Outline: as §1
# GalNAc3S(b1-4)GlcNAc = target: GalNAc3S(b1-4)GlcNAc
# Outline: as §1
# Glc(a1-4)Glc = target: Glc(a1-4)Glc
# Outline: as §1
# GlcA(b1-6)Gal = target: GlcA(b1-6)Gal
# Outline: as §1
# [21] = target: GlcNAc(a1-4)Gal(b1-3)GlcNAc
# Outline: as §1
# [22] = target: GlcNAc(a1-4)Gal(b1-4)GalNAc
# Outline: as §1
# [23] = target: GlcNAc(a1-6)Gal(b1-4)GlcNAc
# Outline: as §1
# [24] = target: GlcNAc(b1-2)Man(a1-3)[GlcNAc(b1-2)Man(a1-6)]Man(b1-4)GlcNAc(b1-4)GlcNAc
# Outline: as §1
# [25] = target: GlcNAc(b1-3)Gal(b1-4)GlcNAc(b1-3)Gal(b1-4)GlcNAc(b1-2)Man(a1-3)[GlcNAc(b1-3)Gal(b1-4)GlcNAc(b1-3)Gal(b1-4)GlcNAc(b1-2)Man(a1-6)]Man(b1-4)GlcNAc(b1-4)GlcNAc
# Outline: as §1
# [26] = target: GlcNAc(b1-3)Gal(b1-4)GlcNAc(b1-6)[GlcNAc(b1-3)Gal(b1-3)]GalNAc
# Outline: as §1
# [27] = target: GlcNAc(b1-3)Gal(b1-4)GlcNAc(b1-6)[GlcNAc(b1-3)]Gal(b1-4)GlcNAc
# Outline: as §1
# GlcNAc(b1-3)Man = target: GlcNAc(b1-3)Man
# Outline: as §1
# Kdn(a2-3)Gal(b1-3)GlcNAc = target: Kdn(a2-3)Gal(b1-3)GlcNAc
# Outline: as §1
# [28] = target: Man(a1-3)[Man(a1-6)]Man(a1-6)[Man(a1-3)]Man
# Outline: as §1
# [29] = target: Man(a1-3)[Man(a1-6)]Man(b1-4)GlcNAc(b1-4)GlcNAc
# Outline: as §1
# Man(b1-4)GlcNAc = target: Man(b1-4)GlcNAc
# Outline: as §1
# Neu5Ac(a2-3)Gal = target: Neu5Ac(a2-3)Gal
# Outline: as §1
# [30] = target: Neu5Ac(a2-3)Gal(b1-3)GlcNAc6S
# Outline: as §1
# [31] = target: Neu5Ac(a2-3)Gal(b1-4)GlcNAc(b1-2)Man
# Outline: as §1
# [32] = target: Neu5Ac(a2-3)Gal(b1-4)GlcNAc(b1-3)Gal(b1-3)GlcNAc
# Outline: as §1
# [33] = target: Neu5Ac(a2-3)Gal(b1-4)GlcNAc(b1-3)Gal(b1-4)GlcNAc(b1-2)Man(a1-3)[Neu5Ac(a2-3)Gal(b1-4)GlcNAc(b1-3)Gal(b1-4)GlcNAc(b1-2)Man(a1-6)]Man(b1-4)GlcNAc(b1-4)GlcNAc
# Outline: as §1
# [34] = target: Neu5Ac(a2-3)Gal(b1-4)GlcNAc(b1-3)Gal(b1-4)GlcNAc(b1-3)Gal(b1-4)GlcNAc(b1-2)Man(a1-3)[Neu5Ac(a2-3)Gal(b1-4)GlcNAc(b1-3)Gal(b1-4)GlcNAc(b1-3)Gal(b1-4)GlcNAc(b1-2)Man(a1-6)]GalNAc
# Outline: as §1
# Neu5Ac(a2-6)Gal(b1-4)Glc = target: Neu5Ac(a2-6)Gal(b1-4)Glc
# Outline: as §1
# [35] = target: Neu5Ac(a2-6)Gal(b1-4)GlcNAc
# Outline: as §1
# [36] = target: Neu5Ac(a2-6)Gal(b1-4)GlcNAc(b1-2)Man(a1-6)[Gal(b1-4)GlcNAc(b1-2)Man(a1-3)]Man(b1-4)GlcNAc(b1-4)GlcNAc
# Outline: as §1
# [37] = target: Neu5Ac(a2-6)Gal(b1-4)GlcNAc(b1-3)Gal(b1-4)GlcNAc(b1-3)Gal(b1-4)GlcNAc(b1-2)Man(a1-3)[Neu5Ac(a2-6)Gal(b1-4)GlcNAc(b1-3)Gal(b1-4)GlcNAc(b1-3)Gal(b1-4)GlcNAc(b1-2)Man(a1-6)]GalNAc
# Outline: as §1
# [38] = target: Neu5Gc(b2-6)Gal(b1-4)GlcNAc
# Outline: as §1
binder,measurement,setting,value
B1,glycan array binding signal (z-score),[1],1.37
same,glycan array binding signal (z-score),[2],0.581
same,glycan array binding signal (z-score),[3],0.324
same,glycan array binding signal (z-score),[4],2.39
same,glycan array binding signal (z-score),[5],-0.277
same,glycan array binding signal (z-score),[6],-0.042
same,glycan array binding signal (z-score),[7],-0.469
same,glycan array binding signal (z-score),[8],0.08
same,glycan array binding signal (z-score),[9],0.01
same,glycan array binding signal (z-score),Gal(a1-2)Gal,-0.625
same,glycan array binding signal (z-score),Gal(a1-3)Gal(b1-3)GlcNAc,-0.681
same,glycan array binding signal (z-score),[10],-0.095
same,glycan array binding signal (z-score),[11],-0.006
same,glycan array binding signal (z-score),Gal(b1-2)Gal,-0.215
same,glycan array binding signal (z-score),[12],0.601
same,glycan array binding signal (z-score),[13],0.926
same,glycan array binding signal (z-score),[14],1.3
same,glycan array binding signal (z-score),[15],-0.674
same,glycan array binding signal (z-score),Gal(b1-4)GlcNAc(b1-2)Man,0.337
same,glycan array binding signal (z-score),[16],5.46
same,glycan array binding signal (z-score),[17],3.17
same,glycan array binding signal (z-score),[18],-0.419
same,glycan array binding signal (z-score),[19],4.67
same,glycan array binding signal (z-score),[20],2.73
same,glycan array binding signal (z-score),GalNAc(b1-4)GlcNAc,-0.736
same,glycan array binding signal (z-score),GalNAc3S(b1-4)GlcNAc,-0.852
same,glycan array binding signal (z-score),Glc(a1-4)Glc,-0.667
same,glycan array binding signal (z-score),GlcA(b1-6)Gal,-0.6
same,glycan array binding signal (z-score),[21],-0.187
same,glycan array binding signal (z-score),[22],0.311
same,glycan array binding signal (z-score),[23],-0.894
same,glycan array binding signal (z-score),[24],0.233
same,glycan array binding signal (z-score),[25],4.67
same,glycan array binding signal (z-score),[26],0.647
same,glycan array binding signal (z-score),[27],1.15
same,glycan array binding signal (z-score),GlcNAc(b1-3)Man,0.12
same,glycan array binding signal (z-score),Kdn(a2-3)Gal(b1-3)GlcNAc,-0.869
same,glycan array binding signal (z-score),[28],-0.5
same,glycan array binding signal (z-score),[29],0.022
same,glycan array binding signal (z-score),Man(b1-4)GlcNAc,-0.348
same,glycan array binding signal (z-score),Neu5Ac(a2-3)Gal,-0.64
same,glycan array binding signal (z-score),[30],0.698
same,glycan array binding signal (z-score),[31],2.55
same,glycan array binding signal (z-score),[32],-0.104
same,glycan array binding signal (z-score),[33],2.42
same,glycan array binding signal (z-score),[34],3.29
same,glycan array binding signal (z-score),Neu5Ac(a2-6)Gal(b1-4)Glc,-0.412
same,glycan array binding signal (z-score),[35],-0.348
same,glycan array binding signal (z-score),[36],-0.843
same,glycan array binding signal (z-score),[37],3.13
same,glycan array binding signal (z-score),[38],2.35
